# In PubChem BioAssay AID1159580 (chemical genetic matrix, 2015):
# In all, about 5,500 compounds went through this assay and about 2,000 (36%) were called active. Inconclusive results (about 18%) are left out. The list shows a part of the results. A number with no mark means an inactive call. Rule as the data show it: active = normalized growth mostly below about 0.91 (no sharp cut-off); inconclusive = no clear call, values can overlap the other calls; inactive = mostly above about 0.92.
# Test: chemical genetic growth profiling, strain panel (AID 1159580);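 also: tested at 20 µM; growth read once vehicle control cultures reached saturation at 30 °C; 1 = growth at the plate median or of vehicle wells; lower values mean less growth of the strain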
# Conditions: S. cerevisiae deletion strains, growth OD
smiles,measurement,setting,value
NNC(=O)COc1ccc(C2SCCS2)cc1,normalized growth,"locus YBL105C, strain PKC1, active compounds read low",0.962
same,normalized growth,"locus YBR135W, strain CKS1, active compounds read low",0.954
same,normalized growth,"locus YBR136W, strain MEC1, active compounds read low",0.986
same,normalized growth,"locus YBR160W, strain CDC28, active compounds read low",0.96
same,normalized growth,"locus YDL017W, strain CDC7, active compounds read low",0.971
same,normalized growth,"locus YDL028C, strain MPS1, active compounds read low",0.964
same,normalized growth,"locus YDL101C, strain DUN1, active compounds read low",0.337 (active)
same,normalized growth,"locus YDL108W, strain KIN28, active compounds read low",0.97
same,normalized growth,"locus YDL214C, strain PRR2, active compounds read low",0.16 (active)
same,normalized growth,"locus YDR052C, strain DBF4, active compounds read low",0.969
same,normalized growth,"locus YDR226W, strain ADK1, active compounds read low",0.962
same,normalized growth,"locus YDR477W, strain SNF1, active compounds read low",0.197 (active)
same,normalized growth,"locus YER123W, strain YCK3, active compounds read low",0.148 (active)
same,normalized growth,"locus YER133W, strain GLC7, active compounds read low",0.4 (active)
same,normalized growth,"locus YFR003C, strain YPI1, active compounds read low",0.974
same,normalized growth,"locus YFR019W, strain FAB1, active compounds read low",0.144 (active)
same,normalized growth,"locus YFR028C, strain CDC14, active compounds read low",0.973
same,normalized growth,"locus YGR040W, strain KSS1, active compounds read low",0.233 (active)
same,normalized growth,"locus YGR052W, strain FMP48, active compounds read low",0.152 (active)
same,normalized growth,"locus YGR092W, strain DBF2, active compounds read low",0.13 (active)
same,normalized growth,"locus YHR030C, strain SLT2, active compounds read low",0.104 (active)
same,normalized growth,"locus YHR079C, strain IRE1, active compounds read low",0.127 (active)
same,normalized growth,"locus YHR082C, strain KSP1, active compounds read low",0.188 (active)
same,normalized growth,"locus YHR205W, strain SCH9, active compounds read low",0.162 (active)
same,normalized growth,"locus YIL147C, strain SLN1, active compounds read low",0.969
same,normalized growth,"locus YJL095W, strain BCK1, active compounds read low",0.128 (active)
same,normalized growth,"locus YJL157C, strain FAR1, active compounds read low",0.163 (active)
same,normalized growth,"locus YJR016C, strain ILV3, active compounds read low",0.939
same,normalized growth,"locus YJR066W, strain TOR1 (second series), active compounds read low",0.156 (active)
same,normalized growth,"locus YJR066W, strain TOR1, active compounds read low",0.159 (active)
same,normalized growth,"locus YKL048C, strain ELM1, active compounds read low",0.215 (active)
same,normalized growth,"locus YKL067W, strain YNK1, active compounds read low",0.141 (active)
same,normalized growth,"locus YKL101W, strain HSL1, active compounds read low",0.153 (active)
same,normalized growth,"locus YKL193C, strain SDS22, active compounds read low",0.927
same,normalized growth,"locus YKL203C, strain TOR2, active compounds read low",0.209 (active)
same,normalized growth,"locus YLR113W, strain HOG1, active compounds read low",0.171 (active)
same,normalized growth,"locus YLR133W, strain CKI1, active compounds read low",0.194 (active)
same,normalized growth,"locus YLR403W, strain SFP1, active compounds read low",0.152 (active)
same,normalized growth,"locus YML070W, strain DAK1, active compounds read low",0.145 (active)
same,normalized growth,"locus YMR001C, strain CDC5, active compounds read low",0.95
same,normalized growth,"locus YMR205C, strain PFK2 (second series), active compounds read low",0.151 (active)
same,normalized growth,"locus YMR277W, strain FCP1, active compounds read low",0.85 (active)
same,normalized growth,"locus YNL006W, strain LST8, active compounds read low",0.945
same,normalized growth,"locus YNL020C, strain ARK1, active compounds read low",0.195 (active)
same,normalized growth,"locus YNL161W, strain CBK1, active compounds read low",0.941
same,normalized growth,"locus YNL183C, strain NPR1, active compounds read low",0.187 (active)
same,normalized growth,"locus YNL207W, strain RIO2, active compounds read low",0.829 (active)
same,normalized growth,"locus YNL222W, strain SSU72, active compounds read low",0.934
same,normalized growth,"locus YNL307C, strain MCK1 (second series), active compounds read low",0.157 (active)
same,normalized growth,"locus YOL136C, strain PFK27, active compounds read low",0.159 (active)
same,normalized growth,"locus YOR061W, strain CKA2, active compounds read low",0.115 (active)
same,normalized growth,"locus YOR119C, strain RIO1, active compounds read low",0.183 (active)
same,normalized growth,"locus YOR231W, strain MKK1, active compounds read low",0.159 (active)
same,normalized growth,"locus YOR329C, strain SCD5, active compounds read low",0.972
same,normalized growth,"locus YPL031C, strain PHO85, active compounds read low",0.201 (active)
same,normalized growth,"locus YPL153C, strain RAD53, active compounds read low",0.181 (active)
same,normalized growth,"locus YPL204W, strain HRR25, active compounds read low",0.234 (active)
same,normalized growth,"locus YPL209C, strain IPL1, active compounds read low",0.965
same,normalized growth,"locus YPL256C, strain CLN2, active compounds read low",0.173 (active)
same,normalized growth,"locus YPR025C, strain CCL1, active compounds read low",0.954
same,normalized growth,"locus YPR106W, strain ISR1, active compounds read low",0.575 (active)
same,normalized growth,"locus YPR111W, strain DBF20, active compounds read low",0.608 (active)
same,normalized growth,"strain NNK1, active compounds read low",0.24 (active)
